CYP2C19 inhib – blockers of cytochrome P450 2C19 activity – biochemical, luminescence, ADME assay, primary screen; P33261; CYP2C19 Supersomes, luciferin-H EGE luminescence, 30 min; inhibition, % at 5 µM; 96,000 compounds, 21% hits;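 active = CYP2C19 inhibition above a set limit at 5 µM in the primary screen, cut at about 50% in these data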;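 also: plate controls were negative control wells for no effect and 2.5 mM tranylcypromine positive control for full effect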
Target sequence (P33261 whole entry, looked up): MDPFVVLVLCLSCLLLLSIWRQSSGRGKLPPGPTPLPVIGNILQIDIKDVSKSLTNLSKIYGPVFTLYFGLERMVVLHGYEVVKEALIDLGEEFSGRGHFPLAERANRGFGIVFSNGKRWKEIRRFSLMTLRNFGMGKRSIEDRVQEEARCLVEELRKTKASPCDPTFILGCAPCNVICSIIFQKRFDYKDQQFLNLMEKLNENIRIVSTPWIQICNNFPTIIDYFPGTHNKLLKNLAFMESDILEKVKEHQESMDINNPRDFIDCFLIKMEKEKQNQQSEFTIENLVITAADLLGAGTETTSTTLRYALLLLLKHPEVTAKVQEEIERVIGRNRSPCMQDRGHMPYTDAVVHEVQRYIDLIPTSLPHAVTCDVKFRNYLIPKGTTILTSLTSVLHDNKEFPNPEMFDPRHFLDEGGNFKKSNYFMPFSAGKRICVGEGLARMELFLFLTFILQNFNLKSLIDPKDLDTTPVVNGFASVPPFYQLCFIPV
CYP2C19 activ – human CYP2C19 activators, primary screen, biochemical, luminescence. Cytochrome P450 2C19 (Homo sapiens), P33261. 96,000 tested, under 10 active. activation factor at 5 µM. recombinant CYP2C19, luciferin-H EGE luminescence; active compounds read high; 0 = fully inhibited enzyme, 1 = untreated enzyme;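 active = activation factor of at least 2 at 5 µM in the primary screen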;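 also: 0 = wells with 2.5 mM tranylcypromine and 1 = vehicle-only wells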
PostGolgi ctrl – growth inhibition of yeast control strain, primary screen, counter-screen for post-Golgi transport modulator project; inhibition, % at 10 µM; efflux-deficient yeast background strain, growth absorbance A615, 16 h; 98,000 compounds, 5% hits
PostGolgi yeast – phenotypic screen on post-Golgi transport, primary screen. post-Golgi transport phenotypic cell assay. inhibition, % at 10 µM. 98,000 compounds, 0.9% hits. AID 739, 2007;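 also: yeast cells grown in 1536-well plates; yeast grown about 18 h at 30C before absorbance read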
CYP2C9 act – human CYP2C9 activators, primary screen, biochemical, luminescence. recombinant CYP2C9, luciferin-H conversion; active compounds read high; factor 1 = untreated enzyme, 0 = blocked. 96,000 compounds, 1.4% hits. AID 1024, 2008. activation factor at 5 µM;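 active = activation factor of 2 or more for CYP2C9 at a 5 µM dose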;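 also: 0 = sulfaphenazole-blocked wells and 1 = vehicle-only wells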
CYP2C9 inh – blockers of cytochrome P450 2C9 activity – biochemical, luminescence, ADME assay, primary screen; 96,000 compounds, 20% hits; CYP2C9 Supersomes, luciferin-H conversion; inhibition, % at 5 µM; P11712;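 active = blocking of liver enzyme CYP2C9 beyond about 50% at 5 µM, limit read from the data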
The depositor's hits bear a star. Most compounds without a hit are left out; they make up all but 32% or so of the library. Rule as the data show it, unless noted: active = inhibition above about 30%; inactive = the rest.

SMILES	CYP2C19 inhib	CYP2C19 activ	PostGolgi ctrl	PostGolgi yeast	CYP2C9 act	CYP2C9 inh
CC(C)(C)NS(=O)(=O)c1ccc(OCC(=O)Nc2ccc3c(c2)OCCO3)cc1	38	0.6	-3	-3	0.5	47
Cc1cc(N2CCN(C/C=C/c3ccccc3)CC2)n2ncnc2n1	21	0.8	4	7	0.5	52*
COc1cc(C)c(Cl)cc1S(=O)(=O)NCCCN1CCOCC1	66*	0.3	5	-3	1.3	-32
Cc1ccccc1CS(=O)(=O)CCC(=O)NCc1ccccn1	8	0.9	3	3	1.2	-16
CCOC(=O)c1ccc(Nc2nc(C(=O)OCC)nc3ccccc23)cc1	56*	0.4	12	-5	0.6	37
CCn1c(SCC(=O)N2CCN(c3ccc(Cl)cc3)CC2)nc2ccccc2c1=O	24	0.8	55*	-10	0.5	47

From PubChem
